Assay results as given in paper PMC5700166.

Tests used:
[1] = target: T1, GST-Nv-NF-kB (Ser allele) (Nematostella vectensis, UniProt A7UNT2 2-411); test: protein-binding microarray (PBM); PBM: ~300 nM protein, 6 mM HEPES pH 7.8, 80 mM KCl, 0.5 mM EDTA, 0.5 mM EGTA, 6% glycerol, 35 ng/ul poly-dIdC, 1% milk, 1 h, room temperature; Ap Aiptasia and Nv Nematostella (sea anemones) / Co Capsaspora / Aq Amphimedon (sponge) / Dm Drosophila / Hu human; RHD is the Rel homology domain; high values mean tight binding; settings: dsDNA, one strand shown
T1 sequence: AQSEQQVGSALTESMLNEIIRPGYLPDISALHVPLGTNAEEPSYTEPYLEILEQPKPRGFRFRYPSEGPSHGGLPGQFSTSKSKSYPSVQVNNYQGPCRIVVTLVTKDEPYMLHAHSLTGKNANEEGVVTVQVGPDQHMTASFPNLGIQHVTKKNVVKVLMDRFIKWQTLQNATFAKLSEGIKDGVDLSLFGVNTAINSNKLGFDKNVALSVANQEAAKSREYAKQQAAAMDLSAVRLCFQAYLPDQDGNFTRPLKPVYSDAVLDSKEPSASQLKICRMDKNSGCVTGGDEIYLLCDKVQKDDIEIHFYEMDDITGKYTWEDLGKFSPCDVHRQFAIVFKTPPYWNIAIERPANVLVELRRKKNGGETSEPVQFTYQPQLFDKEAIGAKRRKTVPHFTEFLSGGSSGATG

GST-Hu-p50 = GST-Hu-p50 (Homo sapiens, UniProt P19838 7-356); test: as above; settings: dsDNA, one strand shown
Chain of GST-Hu-p50 (P19838 7-356): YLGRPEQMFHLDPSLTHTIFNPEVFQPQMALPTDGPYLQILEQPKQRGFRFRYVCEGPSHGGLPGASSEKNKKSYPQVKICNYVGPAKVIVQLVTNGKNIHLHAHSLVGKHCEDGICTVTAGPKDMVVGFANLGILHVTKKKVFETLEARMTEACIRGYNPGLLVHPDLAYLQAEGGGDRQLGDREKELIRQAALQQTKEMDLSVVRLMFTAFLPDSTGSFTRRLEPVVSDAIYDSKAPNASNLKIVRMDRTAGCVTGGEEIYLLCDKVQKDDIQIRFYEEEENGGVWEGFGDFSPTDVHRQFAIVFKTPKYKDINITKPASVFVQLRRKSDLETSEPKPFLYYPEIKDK

Row | Sequence | binding signal [1] [z-score] | binding signal (GST-Hu-p50) [z-score]
1 | CCGATTAACATCAGGGCATACCCTGATGTTAATCGGGTCTTGATTCGCTTGACGCTGCTG | 1.31 | 1.86
2 | CCGATTAACATCAGGGGCGCCCCTGATGTTAATCGGGTCTTGATTCGCTTGACGCTGCTG | 4.55 | 4.9
3 | CCGATTAACATCAAAACAGTCCCTGATGTTAATCGGGTCTTGATTCGCTTGACGCTGCTG | 4.68 | 4.68
4 | CCGATTAACATCAGGAACCCCCATGATGTTAATCGGGTCTTGATTCGCTTGACGCTGCTG | 4.62 | 5.23
5 | CCGATTAACATCACCGCCCCACGTGATGTTAATCGGGTCTTGATTCGCTTGACGCTGCTG | 1.37 | 2.36
6 | CCGATTAACATCAAGTCCCCCAATGATGTTAATCGGGTCTTGATTCGCTTGACGCTGCTG | 3.54 | 4.25
7 | CCGATTAACATCAGGGACTCACCTGATGTTAATCGGGTCTTGATTCGCTTGACGCTGCTG | 2.72 | 3
8 | CCGATTAACATCACCCAACCCCCTGATGTTAATCGGGTCTTGATTCGCTTGACGCTGCTG | 3.73 | 4.28
9 | CCGATTAACATCAAAATTCCCGATGATGTTAATCGGGTCTTGATTCGCTTGACGCTGCTG | 4.77 | –
10 | CCGATTAACATCAAATACCCCCCTGATGTTAATCGGGTCTTGATTCGCTTGACGCTGCTG | 6.55 | –
11 | CCGATTAACATCAGATCCCCCCCTGATGTTAATCGGGTCTTGATTCGCTTGACGCTGCTG | 5.97 | –
12 | CCGATTAACATCAAGCTCTAAGGTGATGTTAATCGGGTCTTGATTCGCTTGACGCTGCTG | 1 | –
13 | CCGATTAACATCAGGGGGAGCACTGATGTTAATCGGGTCTTGATTCGCTTGACGCTGCTG | 4.71 | –
14 | CCGATTAACATCAGGGGGAGTCATGATGTTAATCGGGTCTTGATTCGCTTGACGCTGCTG | 5.02 | –
15 | CCGATTAACATCAGGGGGGGGAATGATGTTAATCGGGTCTTGATTCGCTTGACGCTGCTG | 6.53 | –
16 | CCGATTAACATCAGAACATCCCCTGATGTTAATCGGGTCTTGATTCGCTTGACGCTGCTG | 6.48 | –
17 | CCGATTAACATCAACTCCCCCCATGATGTTAATCGGGTCTTGATTCGCTTGACGCTGCTG | 4.05 | –
18 | CCGATTAACATCAAAGAGCCCCCTGATGTTAATCGGGTCTTGATTCGCTTGACGCTGCTG | 3.77 | –
19 | CCGATTAACATCAAAACACCCCCTGATGTTAATCGGGTCTTGATTCGCTTGACGCTGCTG | 5.6 | –
20 | CCGATTAACATCAGGGGGGGGGATGATGTTAATCGGGTCTTGATTCGCTTGACGCTGCTG | 5.68 | –
